Bioassay records: PubChem BioAssay, several laboratories
In the library only some 1.8% were active in any assay of this set; here they are far more common.
ARNT TACC3 PPI: ARNT/TACC3 interaction disruption; AlphaScreen His-ARNT PAS-B/GST-TACC3 binding, luminescence; TACC3 fragment carries E629A point mutation; inhibition, % at 9.99 µM; actives 0.66% (n = 390,000); AID 623870;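 active = mean inhibition of replicates at least 50% and at least half of replicates each reaching 50%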
AI-2 QS mod: Vibrio harveyi AI-2 quorum sensing modulation | actives 0.4% (n = 300,000) | Vibrio harveyi JMH597 AI-2 luminescence/OD600 ratio, 9 h; hits give low values; strain lacks LuxN and CqsS sensors; 0 = neutral-control median | activity change, % at 7.5 µM; in the data active = activity change below about -75%, passing the limit was not always enough;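 note: luminescence divided by OD600 gain over 9 h not by final OD600 alone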
aDG glyco up: increases alpha dystroglycan glycosylation | activation, % at 10 µM | Pro5-aDG cells, alpha-DG glycosylation AlphaScreen (IIH6); 0% Pro5, 100% B10-LARGE cell signal | actives 0.22% (n = 360,000);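 active = activation of at least 8% versus controls, or a plate z-score of at least 8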;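 note: Pro5 are CHO cells carrying HIG-tagged alpha-DG that lacks glycosylation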
Mot1-301 SUMO: inhibitors of SUMOylation pathway: yeast Mot1-301 growth rescue | actives 1% (n = 320,000) | growth rescue, % at 18.8 µM | S. cerevisiae Mot1-301 growth rescue, ATP luminescence, 38.5C; percent above DMSO median, 100 means doubled;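 active = every valid replicate shows activation above 250% relative to neutral control wells; inactive = the rest, any valid replicate at or below 250%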
A1 inh: inhibitors of the anti-apoptotic protein A1, read as caspase activation. caspase activation, % (test concentration not listed). actives 0.066% (n = 330,000). MEF A1-2A-BIM cells, Caspase-Glo 3/7 luminescence, 3 h; percent of clofoctol response, vehicle zero;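 active = over half of replicate activation scores above 10%, or exactly half above 10 with the replicate mean above 10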
aDG conf: confirmation of alpha dystroglycan glycosylation activators | actives 17% (n = 600) | activation, % at 10 µM (by protocol) | shares compounds with aDG glyco up | AID 651671 | Pro5-aDG cells, alpha-DG glycosylation, IIH6 AlphaLISA; scaled to LARGE-overexpressing B10 cells as 100%;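 active = activation of at least 7% in one or more replicates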;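 note: cells exposed to compound for two days before detection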
Large screens that a line does not name were inactive (follow-up assays come after a bar, where shown).

CCOC(=O)C(/C(N)=N/C(=O)Nc1ccccc1)=C(\C)O	aDG glyco up 2.9 | aDG conf inactive
Oc1ccccc1CNc1cccc2cccnc12	none
O=C(CC1SC(=Nc2ccccc2)N(CCc2ccccn2)C1=O)Nc1ccc(F)cc1 (stereo not given)	aDG glyco up 11 | aDG conf inactive
CCOc1ccc(-c2nc(C#N)c(N3CCN(C)CC3)o2)cc1	none
CCCCn1c(=O)[nH]c(=O)c2c1nc(CN1C(=O)c3ccccc3S1(=O)=O)n2CCC	none
O=C(Nc1nnc(S(=O)(=O)N2CCOCC2)s1)c1ccc(F)cc1	aDG glyco up 8.7 | aDG conf inactive
CCN1CCN(CCCN(Cc2ccco2)C(=S)Nc2cccc(Cl)c2C)CC1	none
C[C@@H]1CN([C@@H](C)CO)C(=O)c2cc(NS(=O)(=O)c3cccs3)ccc2O[C@H]1CN(C)C(=O)Nc1ccc2c(c1)OCO2	none (no result: AI-2 QS mod, aDG glyco up, Mot1-301 SUMO, A1 inh)
COc1ccc(C=C(C#N)C(=O)c2ccccc2)cc1	none (no result: ARNT TACC3 PPI, AI-2 QS mod, Mot1-301 SUMO, A1 inh)
O=C(Cn1cnc2ccccc21)Nc1ccc(SC(F)F)cc1	aDG glyco up 10 | aDG conf inactive
O=C1C=CC(=O)c2c(O)c(N3CCN(CCOCCO)CC3)c(Br)c(O)c21	none (no result: AI-2 QS mod, Mot1-301 SUMO, A1 inh)
NC(c1csc(Nc2cc(Oc3ccccc3)ncn2)n1)C1CCCCC1 (stereo not given)	aDG glyco up 9.7 (no result: ARNT TACC3 PPI, AI-2 QS mod, Mot1-301 SUMO, A1 inh) | aDG conf 11
Cc1cccc(C)c1NC(=O)c1ccc(-n2cncn2)nc1	aDG glyco up 3.8 | aDG conf inactive
C/C(=N\Nc1nc(-c2ccccn2)nc2ccccc12)c1ccc(F)cc1	none
O=C(Cn1cccc1C(=O)c1ccccc1)NCCc1ccccc1	none
O=C(CNC(=O)c1ccccc1F)NCc1ccncc1	aDG glyco up 5.9 (no result: ARNT TACC3 PPI, AI-2 QS mod) | aDG conf inactive
Cc1cccc(C)c1OCc1cc(C(=O)N2CCC(c3ccncc3)CC2)no1	aDG glyco up 6.2 | aDG conf inactive
CCOc1ccc(NC(=O)CSc2nc(N3CCOCC3)nc(N3CCOCC3)n2)cc1	none
Cc1ccc(S(=O)(=O)c2c(N)n(Cc3ccco3)c3nc4ccccc4nc23)cc1	aDG glyco up 17 | aDG conf inactive
O=Cc1ccc(OCCN2CCCC2=O)cc1	none
Cc1onc(-c2ccccc2)c1CNS(=O)(=O)c1ccccc1[N+](=O)[O-]	aDG glyco up 2.6 | aDG conf inactive
COc1ccc(OC)c(-c2nc(C(N)=O)c3[nH]c(=O)n(-c4ccc(F)cc4)c3n2)c1	none
c1ccc2cc(-c3cc4ccccn4c3)ccc2c1	aDG glyco up 5.2 | aDG conf inactive
O=C(/C=C/c1ccc(Cl)c(Cl)c1)Nc1cccnc1	aDG glyco up 3.1 | aDG conf inactive
CCOc1ccc(S(=O)(=O)N2CCN(c3ccccc3OC)CC2)c2cccnc12	aDG glyco up 6.5 (no result: ARNT TACC3 PPI) | aDG conf inactive
CCOc1cccc2sc(N(CCN(CC)CC)C(=O)c3cccc([N+](=O)[O-])c3)nc12	none
CCC(C)c1ccc(O)c(NC(=S)NC(=O)c2cccnc2)c1 (stereo not given)	none
CCOC(=O)N1CCN(C(=O)c2cc(COc3ccc4ncccc4c3)on2)CC1	aDG glyco up 7.8 (no result: ARNT TACC3 PPI) | aDG conf inactive
O=C(O)c1cccc(S(=O)(=O)Nc2cccc(S(=O)(=O)Nc3ccc(Br)cc3)c2)c1	none (no result: AI-2 QS mod, Mot1-301 SUMO, A1 inh)
COCCn1c(SCC(=O)Nc2ccccc2)nnc1-c1ccoc1C	none
CCOC(=O)C(C)(C)Sc1nc2c(cnn2-c2ccc(F)cc2)c(=O)[nH]1	none
CCCC(=O)c1ccc(N2CCN(C(=O)c3ccccc3Br)CC2)c(F)c1	aDG glyco up 5.2 | aDG conf inactive
O=C(NC(=S)NCc1cccnc1)c1cc(Br)ccc1Cl	aDG glyco up 3.5 | aDG conf inactive
Cc1cc(/C=N/NC(=O)C(=O)NCc2ccccn2)c(C)n1-c1cccc(Br)c1	none (no result: ARNT TACC3 PPI)
Cc1ccccc1Nc1nc(N)nc(COC(=O)c2ccco2)n1	aDG glyco up 3.8 (no result: AI-2 QS mod) | aDG conf inactive
O=C(c1cc(COc2c(F)cccc2F)on1)N1CCC(c2ccncc2)CC1	aDG glyco up 9.2 | aDG conf inactive
COc1ccc(C(=O)Nc2ccc(Cl)c(S(=O)(=O)Nc3ccccc3OC)c2)cc1	aDG glyco up 3.7 | aDG conf inactive
O=C(c1nnsc1S(=O)(=O)c1ccc(Cl)cc1)N1CCOCC1	none (no result: Mot1-301 SUMO, A1 inh)
Cc1cccc(S(=O)(=O)c2c(N)n(Cc3ccco3)c3nc4ccccc4nc23)c1	aDG glyco up 21 | aDG conf inactive
CC1(C)CC(=O)C=C(c2ccccc2-c2ccc(S(C)(=O)=O)cc2)C1=O	aDG glyco up 5.6 (no result: ARNT TACC3 PPI, AI-2 QS mod, Mot1-301 SUMO, A1 inh) | aDG conf inactive
O=C(c1cc(COc2ccc3ncccc3c2)on1)N1CCC[C@H]1CO	aDG glyco up 5.5 | aDG conf inactive
Cc1cc2c(cc1C)C(=O)C(Br)=C(N)C2=O	aDG glyco up 6.1 (no result: AI-2 QS mod, Mot1-301 SUMO, A1 inh) | aDG conf inactive
CCc1ccc(OCC(=O)N(Cc2cccs2)C2CCS(=O)(=O)C2)cc1 (stereo not given)	none (no result: A1 inh)
C#Cc1cccc(NC(=O)CSc2nnc(-c3ccc(C(F)(F)F)cn3)o2)c1	aDG glyco up 3.5 | aDG conf inactive
CNC(=O)C1CC(=O)N(CCc2ccc(OC)cc2)C(=Nc2ccc(OC)cc2)S1 (stereo not given)	none
Cc1nn(C)c(C)c1/C=C/C(=O)c1ccc(Cl)cc1Cl	aDG glyco up 8.4 (no result: Mot1-301 SUMO) | aDG conf inactive
CCOC(=O)C1CCC(=O)C1 (stereo not given)	none (no result: AI-2 QS mod, Mot1-301 SUMO, A1 inh)
C[C@@H]1CCCCO[C@H](CN(C)CC2CC2)[C@H](C)CN([C@@H](C)CO)C(=O)c2cc(NC(=O)Nc3ccccc3)ccc2O1	none (no result: AI-2 QS mod, aDG glyco up, Mot1-301 SUMO, A1 inh)
OC1(c2ccc(OC(F)F)cc2)CSC(=Nc2cccnc2)N1C1CC1 (stereo not given)	aDG glyco up 6.9 (no result: ARNT TACC3 PPI, AI-2 QS mod) | aDG conf inactive
COc1cc(NC(=O)CNC(=O)Cn2c(C)cc3ccccc3c2=O)cc(OC)c1OC	aDG glyco up 3.3 | aDG conf inactive
COc1ccc(NC(=O)NC(C)(C(F)(F)F)C(F)(F)F)cc1	none
Cc1cc(=O)oc2cc(OCC(=O)N3CCc4ccccc4C3)ccc12	aDG glyco up 4.2 | aDG conf inactive
S=C(Nc1ccc(Cl)c(Cl)c1)N1CCCC1	none
CC(CNC(=O)c1cc(COc2ccc3ncccc3c2)on1)c1ccccc1 (stereo not given)	aDG glyco up 4.7 | aDG conf inactive
CCNc1ccc([N+](=O)[O-])cc1	none
CCCC(O)(c1ccc(CC)cc1)C(CN1CCOCC1)c1ccccc1 (stereo not given)	none
O=C(/C=C/c1ccco1)Nc1ccc(-c2nc3ccccc3[nH]2)cc1	aDG glyco up 5.0 | aDG conf inactive
Clc1ccc(C2Nc3cccc4cccc(c34)N2)c(Cl)c1	none (no result: AI-2 QS mod, Mot1-301 SUMO, A1 inh)
